Only some compounds are listed: those with a hit (about 3% of all), similar ones and a draw of the others.
PPC-1+TRAIL kill: PPC-1 cancer cell killing with TRAIL present | cell killing (% activity), % at 4 µM or 5 µM | PPC-1 cells + TRAIL, ATPLite viability luminescence | AID 1443 | 0.41% of 220,000 active;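 active means cell killing above 50% in the first pass at 4 µM, then a duplicate retest at 5 µM averaging 50% or more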;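 further: plate controls were cells with TRAIL plus DMSO for no effect and medium-only wells lacking cells for full effect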
TRAIL sens C8: caspase-8 TRAIL sensitization; NB7+C8 cells + TRAIL, ATPlite viability luminescence; inhibition (viability loss, TRAIL sensitization), % at 10 µM; 1% of 360,000 active;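 active means compounds causing at least 50% loss of cell viability in the single-dose screen, relative to plate controls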
SENP6 block: SENP6 protease inhibition; inhibition, % at 10 µM; 1.8% of 330,000 active; Q9GZR1; Recombinant SENP6 catalytic domain, aminoluciferin luminescence;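 active means inhibition above about 50% at the single tested dose, limit read from the data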;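 further: plate controls were DMSO wells with enzyme for no effect and DMSO wells lacking enzyme for full effect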
Target sequence (Q9GZR1 628-1112 limits assumed): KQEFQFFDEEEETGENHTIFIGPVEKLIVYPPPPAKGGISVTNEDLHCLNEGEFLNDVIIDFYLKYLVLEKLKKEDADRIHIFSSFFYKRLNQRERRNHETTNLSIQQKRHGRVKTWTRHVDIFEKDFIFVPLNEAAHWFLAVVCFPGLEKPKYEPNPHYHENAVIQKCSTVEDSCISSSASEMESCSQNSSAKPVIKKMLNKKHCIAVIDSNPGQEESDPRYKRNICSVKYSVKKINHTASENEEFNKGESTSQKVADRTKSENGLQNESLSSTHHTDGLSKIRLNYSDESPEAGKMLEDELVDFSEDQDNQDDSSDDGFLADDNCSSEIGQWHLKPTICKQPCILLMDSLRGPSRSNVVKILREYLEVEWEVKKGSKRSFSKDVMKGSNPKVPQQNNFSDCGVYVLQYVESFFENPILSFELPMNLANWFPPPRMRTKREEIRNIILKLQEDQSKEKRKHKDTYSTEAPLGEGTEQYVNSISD
SENP7 block: inhibitors of human SENP7 protease. Q9BQF6. recombinant SENP7, Z-RLRGG-aminoluciferin luminescence, 40 min. inhibition, % at 5 µM. 1.5% of 330,000 active;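 active means inhibition above about 50% at the single test dose, limit read from the data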;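 further: plate controls were DMSO with enzyme for no effect and no enzyme buffer wells for full effect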
SENP8 block-1: SENP8 protease inhibition. 1.2% of 330,000 active. purified SENP8, Z-RLRGG-aminoluciferin cleavage, luminescence. inhibition, % at 10 µM; in the data active means inhibition above about 50%
SENP8 block-2: SENP8 (human) protease inhibition. 0.64% of 360,000 active. inhibition, % at 20 µM. recombinant SENP8, Nedd8 substrate fluorescence; in the data active means inhibition mostly above about 40%, no sharp cut-off; inactive means mostly below about 27%
PPC-1 tox: PPC-1 cell cytotoxicity; PPC-1 viability, ATPlite luminescence, overnight; shares compounds with PPC-1+TRAIL kill; 50% of 1,200 active; cytotoxicity, % at 5 µM;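 active means reconfirmed compounds whose average cytotoxicity reaches 50% or more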;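 further: 0% = DMSO-treated cells and 100% = wells holding medium but no cells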
Starred values were filed as active, the others as inactive; i = inactive; / = no result shown.

SMILES	PPC-1+TRAIL kill	TRAIL sens C8	SENP6 block	SENP7 block	SENP8 block-1	SENP8 block-2	PPC-1 tox
COc1cc(C(=O)OCC(=O)Nc2cc(C)on2)c([N+](=O)[O-])cc1OC	-13.3	-4.2	-8.1	1.3	6.2	16.9	/
Cc1ccc(-c2cc(=O)c3cc(C)ccc3[nH]2)cc1	78.8*	85.5*	33.9	24.3	-0.4	-128.2	79.9*
CC(=O)NCCNc1nc2cc(-c3ccc(C(=O)N4CCN(C)CC4)cc3)sc2c(=O)n1C	/	11.3	/	/	/	-295.5	/
O=C(O)C(c1ccccc1)N1C(=O)/C(=C/c2cccs2)SC1=S (stereo not given)	15.6	3.8	-0.4	1.6	-0.2	22.6	/
CN(C)c1ccc(C=Nc2ccccc2)cc1	7.5	-9.7	-10.8	-3.2	-5.8	-0.2	/
CN1CCN(C(=O)/C=C/c2ccc(Cl)c(Cl)c2)CC1	/	-6.9	-7.0	3.6	-5.5	4.6	/
c1ccc2[nH]c(-c3ccnc4ccccc34)nc2c1	31.5	-8.5	-27.3	-7.0	-10.7	-387.7	/
COCCCNc1nc2c(-c3ccc(Cl)cc3)nnn2c2ccccc12	12.0	4.7	2.4	2.4	5.2	-375.7	/
N/C(=N\OC(=O)c1ccco1)c1cccc([N+](=O)[O-])c1	9.4	-1.2	25.7	9.7	4.3	11.8	/
Cc1cc(C)c(C#N)c(SCc2nc3ccccc3c(=O)[nH]2)n1	80.5*	77.3*	10.1	2.2	3.3	-359.6	78.8*
CCOC(=O)[C@]12CCCC=C1N(Cc1cccc3ccccc13)C(=O)[C@H](CC(=O)NCC1CCCCC1)C2	/	18.4	/	/	/	13.6	/
Cc1cc(C)n2c(SCC(=O)N(CCC#N)c3ccc4c(c3)OCCO4)nnc2n1	/	-10.5	/	/	/	-13.3	/
C=CCn1c(SCC(=O)NC(=O)NC)nnc1C1CCCCC1	3.8	7.3	2.0	4.3	0.6	-1.8	/
CCC(C)NC(=O)c1cc(Sc2nnc(C)s2)nc2ccccc12 (stereo not given)	11.3	/	9.2	0.8	-3.9	/	/
CCCN1C(=O)/C(=C/c2ccc(C)s2)SC1=Nc1ccc(OC)cc1	-19.2	-6.7	-15.0	-23.4	-2.1	23.0	/
O/N=C1/C2C3C(Br)C4C5CC(C1C53)C24 (stereo not given)	15.4	-11.2	-25.3	-6.8	-6.3	1.9	/
CC1CCN(c2ccc3nnc(CCC(=O)NC(C)C)n3n2)CC1	/	-10.4	-8.3	-8.4	-15.7	0.3	/
CCCn1c(N)c(CC)c(=O)[nH]c1=O	-23.1	-11.2	0.2	-3.9	-7.8	13.7	/
CCCn1nnnc1NCc1ccccc1OCc1cccs1	5.8	-4.6	-2.7	-2.3	-2.6	9.9	12.8
Fc1ccccc1-c1ccc(/C=N/Nc2nc3ccccc3[nH]2)o1	79.8*	78.8*	3.3	-13.5	-15.5	-397.9	77.7*
O=C(COc1ccc(Cl)cc1)NC1=NN(c2ccccc2)C(=O)C1	9.8	2.1	4.1	6.6	3.5	11.0	/
O=C(Cn1c(NCCCO)nc2ccccc21)c1ccc(Cl)cc1Cl	/	11.6	13.1	3.5	1.1	7.5	/
CN(c1cccc(NC(=O)CN(c2cccc(F)c2)S(C)(=O)=O)c1)S(C)(=O)=O	11.6	-13.1	4.3	1.7	1.9	3.5	/
Cn1cccc1/C=C1\SC(=Nc2ccc(O)cc2)NC1=O	0.6	4.0	-0.1	4.1	-10.6	13.5	/
CCOC(=O)c1[nH]cnc1C(=O)N1CCN(C(=O)OC(C)(C)C)CC1	/	1.5	-11.6	-1.9	-1.5	13.4	/
SMILES	PPC-1+TRAIL kill	TRAIL sens C8	SENP6 block	SENP7 block	SENP8 block-1	SENP8 block-2	PPC-1 tox
O=[N+]([O-])c1ccc(N/N=C/c2ccc(O)c(O)c2O)c(S(=O)(=O)N2CCOCC2)c1	4.0	13.6	37.9	16.3	14.6	90.5*	7.5
O=C(CCl)NC(Cc1ccccc1)C(=O)OCC(=O)c1ccc(-c2ccccc2)cc1 (stereo not given)	/	20.3	/	/	/	-0.2	/
CC1CCc2nc(NC(=O)C3CC3)sc2C1 (stereo not given)	21.9	2.8	-18.0	-17.1	-15.3	15.1	/
O=C1c2ccccc2C(O)N1Cc1cccs1 (stereo not given)	-1.8	-4.4	-3.5	13.7	-5.2	3.1	/
C[C@@H]1CN([C@@H](C)CO)C(=O)c2cc(Br)cnc2O[C@H]1CN(C)C(=O)c1ccncc1	/	-11.1	/	/	/	-19.7	/
Cc1[nH]n(-c2ccccc2)c(=O)c1C(C[N+](=O)[O-])c1ccc(Br)cc1 (stereo not given)	5.5	3.8	34.9	41.3	25.4	87.7*	-0.1
COC(=O)c1ccc(N2CCN(c3ccccc3)CC2)c(N)c1	/	-9.6	12.9	6.8	-1.4	-265.6	/
Cc1cc(C(=O)N/N=C/c2ccc(C)o2)c2ccccc2n1	33.8	23.3	-10.4	4.1	-4.7	12.3	/
Cc1cc(=O)[nH]c(SCC(=O)N2CCCCC2)n1	/	-9.7	1.1	4.6	-8.1	12.4	/
CCOC(=O)c1nn(-c2ccc3c(c2)OCCO3)cc1O	48.4	53.8*	1.8	27.7	20.4	-370.1	48.6
Cn1cc(C(=O)Nc2ccc3c(c2)CCC3)cn1	40.2	10.1	-24.2	-8.7	-12.9	-0.9	/
COc1cc(/C=C/C(=O)OCC(=O)NCC(=O)Nc2cccc(C)c2C)ccc1OC(F)F	/	-9.0	6.2	-0.9	-4.9	-44.6	/
COc1ccc(S(=O)(=O)N(C)CC(=O)Nc2ccc(C(N)=O)cc2)cc1OC	24.9	-11.0	2.2	-1.4	2.4	6.1	/
COc1cc(CNc2ncnc3c2ncn3[C@H]2CN(Cc3ccc4c(c3)OCO4)C[C@@H](CO)O2)cc(OC)c1OC	/	1.0	/	/	/	0.6	/
CCN1/C(=C/C=C/c2oc3ccc4ccccc4c3[n+]2CC)Oc2ccc3ccccc3c21	23.1	/	-6.0	14.1	15.5	/	17.6
CC1CCC(NC(=O)COC(=O)CSc2ccc(C(N)=O)cc2[N+](=O)[O-])CC1 (stereo not given)	/	12.4	-14.6	-11.9	-5.8	-29.3	/
N#CCc1nc(CSc2nc3ccccc3s2)cs1	-14.7	28.7	19.7	5.8	4.7	-14.0	-31.5
CCN(CC)c1ccc(/C=C2\CCC(/C=N/NC(=O)c3ccc(=O)n(C)c3)=C2N2CCOCC2)cc1	-2.9	11.7	-1.6	1.0	0.4	-31.3	/
O=C(O)CSc1nnc(NC(=O)c2ccc3c(c2)OCO3)s1	65.7*	73.9*	-17.5	-9.8	-0.2	-26.3	67.1*
O=C(OCCOCCN=C1NS(=O)(=O)c2ccccc21)c1ccccc1Br	/	-21.0	-17.9	-6.6	-12.4	3.3	/
COc1ccc2[nH]cc(C(=O)CN3CC(C)CC(C)C3)c2c1 (stereo not given)	/	-15.3	-20.3	-3.2	2.2	10.0	/
O=C(NCc1nc(-c2ccc(Cl)cc2)no1)c1ccco1	/	2.2	-2.0	2.6	-7.5	-1.0	/
COc1ccccc1-c1cccc(-c2nc(C(=O)Nc3nccs3)cc3c2[C@H](CCO)N(C(C)=O)C3)c1	/	9.4	/	/	/	1.7	/
